# Results: PubChem BioAssay (Tox21)
# Inconclusive results are not listed. A number with no mark means an inactive call. Calls of active or inactive are those of the source. Calls come from the whole dose curve; as a rule, active = well fitted inhibition curve with a large enough effect in the signal ratio in the repeat runs (not every such curve was filed as active); inconclusive = weak or mixed curves, or effect the other way; inactive = no such curve, though single readings can be large or run the other way; the % refers to the signal ratio.
# Molecular target: Vitamin D3 receptor (Homo sapiens) (UniProt P11473)
# Test: qHTS assay to identify small molecule antagonists of the vitamin D receptor (VDR) signaling pathway (AID 743223)
# Conditions: VDR-UAS-bla HEK293T, beta-lactamase FRET ratio, 16 h; series mostly up to 61 µM; activity change, negative = inhibition: at the top concentration
# Description: U.S. Tox21 Program National Center for Advancing Translational Sciences [NCATS] NIH Chemical Genomics Center [NCGC] U.S. Environmental Protection Agency [EPA] National Institutes of Environmental Health Sciences [NIEHS] National Toxicology Program [NTP] U.S. Food and Drug Administration [FDA] Tox21 Assay Overview: The vitamin D receptor (VDR), a member of nuclear hormone receptor superfamily, plays a critical role in calcium homeostasis and bone metabolism. It is also involved in cell differentiation and growth, and thrombogenicity.
# Tox21 Assay Protocol Summary: VDR-bla cells were dispensed at 2,000 cells/5 uL of assay medium per well into black wall/clear-bottom 1536-well plates using a Multidrop Combi (Thermo Fisher Scientific, Waltham, MA) dispenser. After the assay plates were incubated at a 37C and 5% CO2 for 4 h, 23 nL of compounds dissolved in DMSO, positive controls or DMSO only was transferred to the assay plate by a Pintool station (Kalypsys, San Diego, CA), followed by addition of 1 uL of 1alpha, 25-Dihydroxy Vitamin D3 (3 nM, final concentration in the wells) using a Bioraptr Flying Reagent Dispenser (FRD) workstation (Beckman Coulter, Indianapolis, IN). The plates were incubated at 37C and 5% CO2 for 16 h, and then 1 uL of LiveBLAzerTM B/G FRET substrate was added using a Bioraptr FRD. The plates were incubated at room temperature for 2 h and fluorescence intensity was measured by an Envision plate reader (PerkinElmer, Shelton, CT).
# % is set by controls: 0 for no effect and ±100 for the full control effect.
# Vitamin D3 receptor (Homo sapiens), sequence (P11473 whole entry, looked up): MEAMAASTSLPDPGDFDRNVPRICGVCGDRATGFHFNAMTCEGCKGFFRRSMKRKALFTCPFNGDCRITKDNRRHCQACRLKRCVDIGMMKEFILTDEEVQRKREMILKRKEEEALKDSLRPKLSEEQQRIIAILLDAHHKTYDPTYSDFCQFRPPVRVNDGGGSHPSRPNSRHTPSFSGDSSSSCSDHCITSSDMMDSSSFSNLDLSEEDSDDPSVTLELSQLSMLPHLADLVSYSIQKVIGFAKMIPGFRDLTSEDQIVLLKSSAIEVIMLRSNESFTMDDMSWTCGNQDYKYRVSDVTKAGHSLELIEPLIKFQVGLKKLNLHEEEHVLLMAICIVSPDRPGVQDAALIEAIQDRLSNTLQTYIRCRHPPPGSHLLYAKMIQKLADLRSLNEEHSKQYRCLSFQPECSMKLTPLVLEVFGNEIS
SMILES,"activity change, negative = inhibition",outcome
CNC(=O)O/N=C/C(C)(C)S(C)=O (stereo not given),1.07% [at 78.8 µM],
c1ccc2c(c1)CCCC2,-11.6% [at 78.8 µM],
CCSC(=O)N1CCCCCC1,,inactive
CC(C)CCCCCCOC(=O)c1ccccc1C(=O)OCCCCCCC(C)C,,inactive
Oc1ccc(Cl)cc1,,inactive
CN(C)C(=O)Nc1cccc(C(F)(F)F)c1,,inactive
[N-]=[N+]=CC(=O)OC[C@H](N)C(=O)O,0.971%,
Cl/C=C/Cl,,inactive
O=[N+]([O-])c1ccc(Cl)cc1,,inactive
Cc1ccc(N=C=O)cc1N=C=O,,inactive
C[C@H]1C(=O)O[C@@H]2CCN3CC=C(COC(=O)[C@](C)(O)[C@]1(C)O)[C@H]23,,inactive
N#Cc1cccc(C#N)c1,,inactive
CC(C)c1cccc(C(C)C)c1O,,inactive
C=C(C)C(=O)OCC(CC)CCCC (stereo not given),,inactive
O=S(=O)(O)OOS(=O)(=O)O,,inactive
Cc1cccc(N)c1C,,inactive
CN(C)CCC#N,4.59% [at 78.8 µM],
Nc1ccc(N)cc1,0.143%,
CNC(=O)O/N=C(\SC)C(=O)N(C)C,-6.94% [at 78.8 µM],
OCC(O)CCl (stereo not given),,inactive

SMILES,"activity change, negative = inhibition",outcome
C=CCN=C=S,,inactive
O=C(O)C(Br)Br,-24.1%,
Sc1ccccc1,,inactive
Nc1cc(Cl)cc(Cl)c1,,inactive
CN1C(=O)CCS(=O)(=O)C1c1ccc(Cl)cc1 (stereo not given),-9.19%,
Cc1cc(O)ccc1Cl,,inactive
N#CN=C(N)N,,inactive
O=C(O)COc1ccccc1,,inactive
O=[N+]([O-])c1ccc(Cl)c(Cl)c1,-0.93%,
Nc1ncc([N+](=O)[O-])s1,,inactive
COc1cc(-c2ccc(N)c(OC)c2)ccc1N,,inactive
Cc1cccc(N)c1,,inactive
O=C/C=C/c1ccccc1,,inactive
CC(C)(C)C(=O)CCl,-0.212%,
CN(C)C(=O)Cl,,inactive
CCNc1nc(Cl)nc(NC(C)C)n1,,inactive
CC(=O)/C=C/c1ccccc1,,inactive
CNCC(O)c1ccc(O)cc1 (stereo not given),-2.39%,
CC12CC1(C)C(=O)N(c1cc(Cl)cc(Cl)c1)C2=O (stereo not given),-11.4%,
CC[N+](=O)[O-],,inactive
